The OligoGym collection

biological target: KRCC1; test: pooled miR-30 sensor sort-seq; sequence = guide strand; details: shRNA
Also: reference of the scale not given here.

| Sequence | sensor-assay potency score (higher = more potent) |
| --- | --- |
| TTAGAGACTACATCTCGGCTTT | 0.863 |
| TTTCTGTACTGACATGTACGGT | -0.751 |
| TTAACCTCTCCTTTGTACCCAC | -0.366 |
| TTGATGAGTACTGGTACTGTTA | -0.491 |
| TTCTCTTATGCTTAGACCGCTC | -0.386 |
| TTTCTTAGAGACTACATCTCGG | -0.234 |
| TTCTGTACTGACATGTACGGTT | -0.0449 |
| TTCTTAGAGACTACATCTCGGC | -0.216 |
| TTTTTCTGAGAAACAGTCCCTC | -0.167 |
| TTCTTGTTGATTAAAGTTCAGG | -0.822 |
| TTGTTGATTAAAGTTCAGGGGT | -0.113 |
| TTATCTGAGGAGAAGTGCTTGT | 0.253 |

biological target: KRI1; test: as above; details: shRNA

| Sequence | sensor-assay potency score (higher = more potent) |
| --- | --- |
| TTCTTCAACAAGGAGAGCGTTT | -0.767 |
| TAACCTTCCTCTCGTAGTCCTT | -0.514 |
| TTCCTCCACATAACTTTGCGAC | -0.99 |
| TTCTGCAGCAAACTGGAGCCGC | -0.837 |
